Source: PubChem
VP16 counter: Gal4-VP16 reporter inhibition counter-screen. Drosophila S2 Gal4-VP16 UAS-luciferase, luminescence, 20 h. Potency, µM (top dose mostly 53.6 µM), usual class: inhibitors. actives 3.5% (n = 310,000). AID 2546;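 also: Gal4-VP16 expression switched on by copper sulfate through the metallothionein promoter; nearly all actives have a fitted effect of over 50% in size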
12-LOX inh: inhibitors of human 12S-lipoxygenase ALOX12; Potency, µM (highest dose often 108 µM), hits mostly inhibitors; purified 12hLO, xylenol orange hydroperoxide absorbance; P18054; actives 1.1% (n = 580,000)
Target sequence (P18054 whole entry, looked up): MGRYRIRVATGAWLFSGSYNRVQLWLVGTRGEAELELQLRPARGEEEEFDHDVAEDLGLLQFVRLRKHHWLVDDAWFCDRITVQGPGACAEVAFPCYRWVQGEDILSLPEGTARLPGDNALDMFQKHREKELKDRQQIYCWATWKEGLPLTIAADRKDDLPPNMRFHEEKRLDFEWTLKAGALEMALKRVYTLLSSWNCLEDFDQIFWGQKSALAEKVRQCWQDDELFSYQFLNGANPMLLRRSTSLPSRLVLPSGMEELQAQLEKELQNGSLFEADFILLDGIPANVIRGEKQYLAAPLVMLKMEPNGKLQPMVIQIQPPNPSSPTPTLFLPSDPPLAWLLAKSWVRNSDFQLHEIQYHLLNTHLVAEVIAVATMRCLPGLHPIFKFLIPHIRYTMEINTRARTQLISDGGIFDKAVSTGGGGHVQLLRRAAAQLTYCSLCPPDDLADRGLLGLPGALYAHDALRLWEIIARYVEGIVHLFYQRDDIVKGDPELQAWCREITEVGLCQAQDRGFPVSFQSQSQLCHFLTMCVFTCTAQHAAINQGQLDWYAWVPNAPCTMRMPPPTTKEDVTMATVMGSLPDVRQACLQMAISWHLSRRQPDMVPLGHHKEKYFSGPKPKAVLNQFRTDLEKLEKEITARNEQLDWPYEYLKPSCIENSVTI
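Hydroperoxide product was detected by ferrous iron/xylenol orange as the 573 to 405 nm absorbance ratio. Arachidonic acid at 40 uM (final) was turned over for 30 min at room temperature by 150 nM human 12hLO, pH 7.0 Hepes buffer, after 15 min compound preincubation.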
TDP1 cell noCPT: qHTS for Inhibitors of human tyrosyl-DNA phosphodiesterase 1 (TDP1): qHTS in cells in absence of CPT | DT40 Tdp1-/- hTDP1 cells, no CPT, ATP luminescence, 48 h | Potency, µM (series often up to 46.2 µM), most hits filed as inhibitors | actives 15% (n = 420,000); also: nearly all actives have a fitted effect of over 55% in size
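Growth of hTDP1-complemented DT40 Tdp1-knockout cells is measured by ATP luminescence after at least 48 hr compound exposure at 37 °C, with DMSO substituting for the 20 nM CPT used in the parallel screen.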
ELG1 DNA repair: blocks ELG1-dependent DNA repair in HEK293T cells. HEK293T ELG1-luciferase reporter, luminescence, 16 h; DNA damage induced by 5-fluorouridine. Potency, µM (titrated, usually from 46.1 µM), most hits filed as inhibitors. actives 2.3% (n = 330,000); also: nearly all actives have a fitted effect of over 55% in size
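Cells (2,000 per well) received 5-fluorouridine plus test compound or DMSO and were incubated 16 hr at 37 °C, 5% CO2. Luciferase activity was read by luminescence 30 min after ONE-Glo addition; signal suppression marked inhibition of damage-induced ELG1 function.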
TDP1 cell CPT: growth inhibition of DT40 Tdp1-/-;hTDP1 cells with camptothecin (screen for TDP1 inhibitors); actives 12% (n = 420,000); AID 686979; chicken DT40 Tdp1-/-;hTDP1 cells + 20 nM CPT, ATP luminescence, 48 h; Potency, µM (doses to about 46.2 µM), usual class: inhibitors; also: nearly all actives have a fitted effect of over 55% in size
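Cell growth measured by CellTiter-Glo luminescence after a minimum 48 h, 37 C compound exposure with 20 nM CPT in Tdp1-knockout DT40 cells stably expressing hTDP1, seeded 400/well; qHTS titration format.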
RORg inh: inhibitors of mouse ROR gamma transcriptional activity. P51450. actives 5.4% (n = 310,000). AID 2551. Drosophila S2 Gal4-RORgamma UAS-luciferase reporter, 20 h. Potency, µM (titrated, usually from 53.6 µM), most hits filed as inhibitors; also: nearly all actives have a fitted effect of over 60% in size
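Using a luciferase readout, inhibitors were identified by reduced reporter activity in Drosophila cells coexpressing a copper-inducible Gal4–ROR gamma fusion and UAS-driven Photinus luciferase, incubated 20 hr after 700 uM copper sulfate.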
A number is an active result; . = inactive; ? = inconclusive; / = no result given; [ ] = another dose, or the depositor's remark. This is a sample that favours compounds with a hit; in the whole collection about 15% have one here. Calls follow the shape of the dose curve; as a rule, active = well fitted curve in the direction sought with a large enough effect; inconclusive = small, poorly fitted or top-dose-only effect, or another doubt; inactive = no such curve, though single readings can be large; an effect the other way counts as inactive or inconclusive.

SMILES	VP16 counter	12-LOX inh	TDP1 cell noCPT	ELG1 DNA repair	TDP1 cell CPT	RORg inh
O=C(CCc1ccccc1)Nc1ccc(Cl)cc1C(F)(F)F	/	.	/	/	/	/
Cc1cc(C)n(-c2nc(N(C)C)nc(N(C)C)n2)n1	7.1µM	.	15µM	.	?	2.8µM
COc1ccc(C2=C(Nc3ccc(C)cc3)c3ccccc3C2=O)cc1	.	.	?	.	5.17µM	.[10 µM]
Nc1ccc(N(CCO)CCO)cc1	.	.	21µM	.	12µM	.
COc1ccc(Cn2nnc(C(=O)Nc3ccc4c(c3)OCCO4)c2N)cc1Br	.	.	2.6µM	?	18µM	?
CCCCCOc1ccc(NS(C)(=O)=O)cc1	.	.	.	?	.	.
Cc1cccc2ncc(C(=O)N3CC[C@H](CO)[C@@H](O)C3)c(=O)n12	/	.	/	/	/	/
CC(C)(C)NC(=O)N1CCCC1c1noc(COc2ccc(F)cc2)n1 (stereo not given)	/	.	/	/	/	/
CCOc1cc(N2CCOCC2)c(OCC)cc1NC(=O)c1ccccc1	.	.	16.4µM	?	20.6µM	.
O=C(NC[C@H]1O[C@H](Cc2cc(-c3ccccc3)on2)CC[C@@H]1O)c1ccncc1	/	.	/	/	/	/
CC(=O)NCCNC(=O)Cn1c(C)c(Br)c2ccccc21	/	.	/	/	/	/
COc1cc(-c2nnc(NC(=O)CS(=O)(=O)c3ccc(C)cc3)o2)cc(OC)c1OC	/	.	.	.	.	/
O=C(Nc1cc2c(cc1C(=O)C1CC1)OCCO2)c1ccco1	/	.	/	/	/	/
COc1ccc(OCC(=O)Nc2ccc(OC)c(S(=O)(=O)N3CCCCC3)c2)cc1	/	.	12µM	?	15µM	/
CCNC(=O)N1CCCC(c2nn(C)c(=O)n2C2CCCC2)C1 (stereo not given)	/	.	/	/	/	/
CCCn1c(SCC(=O)N2c3ccccc3CCc3ccccc32)nc2c1c(=O)n(C)c(=O)n2C	.	.	?	.	.	.
Cn1cnc(S(=O)(=O)N2CCCCC2c2cc(C(=O)NCc3ccc(Cl)c(Cl)c3)no2)c1 (stereo not given)	/	.	6.5µM	/	?	/
O=C(CC[C@H]1NC(=O)c2ccccc2NC1=O)NCCc1ccccn1	/	.	/	/	/	/
N#Cc1ccc2[nH]ccc2c1	/	.	/	/	/	/
N#Cc1nc(-c2cccc(Cl)c2)oc1NCCCN1CCOCC1	/	.	/	/	/	/
CC(C)N1CCc2c(sc(NC(=O)c3ccc(S(=O)(=O)N4CCc5ccccc54)cc3)c2C(N)=O)C1	?	/	?	.	23.1µM	?
Cc1cc2nc3n(c(=O)c2n1CC(=O)NCCCc1ccccc1)CCCC3	/	.	/	/	/	/
CN(C)/C=C/C(=O)c1ccc(Cl)cc1	.	16µM	.	?	.	?
Cc1cccc(NC(=O)c2ccc(N3C(=O)C4C5C=CC(C6CC56)C4C3=O)cc2)c1 (stereo not given)	?	.	?	8.2µM	?	?
COc1cc(OC)nc(C(NC(=O)C2CCN(Cc3c[nH]c4ccccc34)CC2)c2ccc(Cl)cc2)n1 (stereo not given)	/	?	18µM	/	?	/
SMILES	VP16 counter	12-LOX inh	TDP1 cell noCPT	ELG1 DNA repair	TDP1 cell CPT	RORg inh
CC1(C)CC(=O)C2=C(C1)Nc1ccccc1S2	.	25µM	?	?	.	.
O=C(Cn1nc(N2CCCCC2)c2ccccc2c1=O)Nc1ccc2c(c1)OCCO2	/	.	/	/	/	/
CCc1noc(-c2cn(C3CCCN(C(=O)c4ccc(C)s4)C3)nn2)n1 (stereo not given)	/	.	/	/	/	/
CC(C)NC(=O)c1ccc2c(c1)N(Cc1cccc(Cl)c1)C(=O)c1ccccc1S2=O (stereo not given)	/	?	?	/	20.6µM	/
Cc1ccccc1C(=O)Nc1ccc(-c2nc3ccc(C(=O)c4ccccc4)cc3[nH]2)cc1	.	.	5.2µM	?	9.2µM	.
O=C(COc1ccccc1Cl)Nc1cccc(S(=O)(=O)N2CCCC2)c1	/	.	21µM	?	16µM	/
NNC(=O)c1nc[nH]c1C(=O)Nc1ccccc1[N+](=O)[O-]	.	.	?	.	.	?
O=C(CSc1nncn1-c1ccccc1)Nc1cccc(S(=O)(=O)N2CCCC2)c1	/	.	/	/	/	/
COc1cccc(OC)c1-c1cc(CCCc2cc(-c3c(OC)cccc3OC)nc3ccccc23)c2ccccc2n1	/	/	13µM	/	?	/
O=C(Nc1ccc(C(=O)N(Cc2ccccc2)C2CC2)cc1)c1cccs1	/	.	/	/	/	/
O=C(NC(NC(=S)Nc1ccc(Cl)c(Cl)c1)C(Cl)(Cl)Cl)c1ccco1 (stereo not given)	?	2.8µM	18µM	.	21µM	.
CCN(CC(=O)NC(=O)NCc1ccco1)Cc1ccccc1	/	.	.	.	.	/
CCCCC(=O)Nc1nc(C)c(-c2csc(Nc3cc(OC)ccc3OC)n2)s1	.	.	?	18µM	6.5µM	.
CNC(=O)/C(C#N)=C/c1cccc(Oc2ccccc2)c1	.	?	23µM	?	26µM	.
O=C(CS(=O)(=O)c1nc(-c2ccc(Cl)cc2)cn1-c1ccccc1)Nc1cccc(Cl)c1	/	.	?	/	23.1µM	/
COc1ccc(C2Nc3cccc4cccc(c34)N2)cc1Br	.	?	?	.	?	?
CN(C1CCCCC1)S(=O)(=O)c1ccc(C(=O)Nc2sc3c(c2C(N)=O)CC(C)(C)NC3(C)C)cc1	.	.	?	.	?	.
O=C(CSC1=NCCS1)Nc1ccc2ccccc2c1	.	.	.	?	.	.
COc1cccc(CNC(=O)c2cc(Sc3cccc(Cl)c3)nc3ccccc23)c1	/	.	14.6µM	/	?	/
CCn1c2c(c(=O)n1Cc1ccccc1)CCN(C(=O)C1CCC(OC)CC1)C2 (stereo not given)	/	.	/	/	/	/
CN(Cc1ccccc1)C(=O)C1CCN(c2ncncn2)CC1	/	.	/	/	/	/
CC(=O)Nc1ccc2c(C(C(=O)O)N3CCN(c4nc5c(cc4C#N)CCCC5)CC3)c[nH]c2c1 (stereo not given)	/	.	/	/	/	/
CC(=NNC(=S)N1CC2CCC(CC2)C1)c1ccncn1	/	?	0.029µM	/	0.037µM	/
COc1ccc(/C=C/C(=O)c2ccc(C(C)(C)C)cc2)c(OC)c1OC	/	.	/	/	/	/
Cc1cc(C)c2ccc(NN)nc2c1O	10µM	?	18.4µM	.	?	6.31µM
SMILES	VP16 counter	12-LOX inh	TDP1 cell noCPT	ELG1 DNA repair	TDP1 cell CPT	RORg inh
COc1ccc(C(=O)Oc2ccc(C(C)C)cc2)cc1I	/	.	/	/	/	/
COCCCNC(=S)NNC(=O)c1ccc2c(c1)OCO2	.	.	.	?	.	.
COCCNC(=O)CSc1c2c(nc3cc(Cl)ccc13)CCCC2	/	.	?	/	?	/
CC(=O)Nc1ccc(-c2ccnc3c2CC(C(=O)Nc2ccccc2)O3)cc1 (stereo not given)	/	.	5.8µM	/	4.61µM	/
CCN1CCN(C(=O)c2ccc3c(c2)N(Cc2cccc(Cl)c2)C(=O)c2ccccc2S3=O)CC1 (stereo not given)	/	?	20.6µM	/	?	/
CCn1cc(CNC(=O)c2cc(COc3ccc(F)cc3Cl)on2)cn1	.	.	5.8µM	.	20.6µM	.
